A number with no mark means an inactive call.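 How the source made its calls: active means z-score of at least 1.8 in each of two replicates, scored against plate mean and spread of sample wells; inactive means the rest.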
Test: viability rescue of complex I mutant cybrids, primary screen, cell-based, galactose medium, ATP luminescence (AID 1645843);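 further: positive z means more ATP and so rescue of galactose-driven cybrid death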
Conditions: complex I mutant cybrid cells, 72 h, active compounds read high
Compound `COc1ccc2[nH]cc(CCC(=O)O)c2c1` has a z-score of 0.275.
For `COc1ccc(N2CCN(c3ncnc4sccc34)C(C)C2=O)cc1` (configuration not stated), the z-score was -0.505.
In the case of `O=C(Cn1nnc(-c2ccccc2)n1)Nc1ccnn1Cc1ccccc1`, the z-score is reported as 0.045.
In the case of `Cc1sc2ncnc(-c3cccc4cccnc34)c2c1C`, the z-score is reported as 0.64.
Compound `Cc1nsc(NC(=O)N2CCC(C(O)CC(C)C)CC2)n1` (configuration not stated) has a z-score of -0.63.
Compound `O=C(O)Cc1ccc(O)c([N+](=O)[O-])c1` has a z-score of 1.
With `Cc1cc(C(=O)N2CCc3[nH]nc(COc4ccccc4)c3C2)c(C)o1` the z-score was -0.42.
For `CCN(Cc1nccn1C)C(=O)c1cc(-c2cnc(C)nc2)nc2cc(F)ccc12`, the z-score was -0.2.
Work on `OC(CNCC(O)C1CCc2cc(F)ccc2O1)C1CCc2cc(F)ccc2O1` (configuration not stated) yielded a z-score of -2.66.
For `CN1CCN(Cc2ccc3nonc3c2)CC1CCO` (configuration not stated), the z-score was -0.35.
In the case of `CN1CCN(Cc2cccc(-n3cccn3)c2)CC1CCO` (configuration not stated), the z-score is reported as -0.58.
For `CC(O)Cc1cn(C2CCN(c3ncnc4nc[nH]c34)CC2)nn1` (configuration not stated), the z-score was -0.52.
`COc1ccc(-c2oc3c(CC=C(C)C)c(OC4OC(CO)C(O)C(O)C4O)cc(O)c3c(=O)c2OC2OC(C)C(O)C(O)C2O)cc1` (configuration not stated) gave a z-score of 0.865.
`COc1cccc2ncn(Cc3nc4ccccc4o3)c(=O)c12` showed a z-score of -0.545.
Work on `COc1cc(N(C)CC2COc3ccccc3O2)nc(N)n1` (configuration not stated) yielded a z-score of -0.58.
`COc1cc(Cn2cnc3nccnc3c2=O)cc(OC)c1` gave a z-score of -0.515.
For `OCCNc1ncnc2oc(-c3ccccc3)c(-c3ccccc3)c12`, the z-score was -1.23.
